The results in this text go back to article PMC7862700, “An all-to-all approach to the identification of sequence-specific readers for epigenetic DNA modifications on cytosine”.

Holding throughout (experiment): DAPPL (digital affinity profiling via proximity ligation, sequencing); 10 mM Tris-HCl pH 7.5, 50 mM NaCl, 1 mM DTT, 4% glycerol, room temperature, 30 min; GST-TFs on glutathione beads, 16-mer random dsDNA library, 0.1% formaldehyde crosslink after washing; high values mean tight binding
Test [1] has as its target T1, FEV (Homo sapiens, UniProt Q99581 1-238).
T1 sequence: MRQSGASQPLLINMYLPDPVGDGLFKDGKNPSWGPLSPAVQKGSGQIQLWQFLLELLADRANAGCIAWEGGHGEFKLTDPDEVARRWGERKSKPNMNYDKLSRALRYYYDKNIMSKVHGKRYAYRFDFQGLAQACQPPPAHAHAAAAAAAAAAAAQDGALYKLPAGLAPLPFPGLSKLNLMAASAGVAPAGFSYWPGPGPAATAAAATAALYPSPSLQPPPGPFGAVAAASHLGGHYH
As to conditions: protein: recombinant; tags: N-terminal GST; dsDNA, one strand shown. In outline:
(§1)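 Each value of binding signal is a hexamer's read frequency for a factor divided by the same hexamer's frequency in the tag-only sample. Barcoded, bead-captured GST fusions of human transcription factors made in yeast were pooled with that sample and incubated with 200 nmole of a random double-stranded 16-mer DNA library in Tris/NaCl/DTT/glycerol buffer at room temperature for 30 min. Washing, 0.1% formaldehyde crosslinking, proximity ligation, PCR and Illumina NextSeq500 sequencing followed.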

Test [2] concerns the target ETV5 (Homo sapiens, UniProt P41161 1-510). The conditions noted are these: protein: recombinant; tags: N-terminal GST; dsDNA, one strand shown. In outline:
as §1

Test [3] has as its target HSF1 (Homo sapiens, UniProt Q00613 1-529). The conditions noted are these: protein: recombinant; tags: N-terminal GST; chain copies: 3; dsDNA, one strand shown. The gist of the method:
as §1

Test [4] has as its target T2, SPIC (Homo sapiens, UniProt Q8N5J4 1-248).
T2 sequence: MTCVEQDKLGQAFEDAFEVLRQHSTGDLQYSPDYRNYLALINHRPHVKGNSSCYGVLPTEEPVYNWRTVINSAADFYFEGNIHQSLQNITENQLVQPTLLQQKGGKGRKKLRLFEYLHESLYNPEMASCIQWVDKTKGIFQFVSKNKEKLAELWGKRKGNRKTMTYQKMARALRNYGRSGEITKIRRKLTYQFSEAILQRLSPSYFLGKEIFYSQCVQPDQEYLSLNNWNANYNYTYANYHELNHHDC
The conditions noted are these: protein: recombinant; tags: N-terminal GST; dsDNA, one strand shown. The gist of the method:
as §1

The target in test [5] is ELF4 (Homo sapiens, UniProt Q99607 1-663). As to conditions: protein: recombinant; tags: N-terminal GST; dsDNA, one strand shown. The gist of the method:
as §1

The target in test [6] is T3, ELK4 (Homo sapiens, UniProt P28324-2 1-405).
T3 sequence: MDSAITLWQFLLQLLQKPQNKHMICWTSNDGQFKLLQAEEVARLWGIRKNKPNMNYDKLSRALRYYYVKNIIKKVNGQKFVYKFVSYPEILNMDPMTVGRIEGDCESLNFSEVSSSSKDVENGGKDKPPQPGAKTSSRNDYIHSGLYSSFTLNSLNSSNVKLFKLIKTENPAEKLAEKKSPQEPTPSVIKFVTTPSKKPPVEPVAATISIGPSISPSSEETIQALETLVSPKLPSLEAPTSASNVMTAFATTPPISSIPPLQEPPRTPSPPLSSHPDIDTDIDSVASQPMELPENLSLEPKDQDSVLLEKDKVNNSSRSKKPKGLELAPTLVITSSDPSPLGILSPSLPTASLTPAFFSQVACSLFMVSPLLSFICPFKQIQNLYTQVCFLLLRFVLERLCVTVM
As to conditions: protein: recombinant; tags: N-terminal GST; dsDNA, one strand shown. The gist of the method: as §1

The target of test [7] is T4, ETV2 (Homo sapiens, UniProt O00321 1-342).
T4 sequence: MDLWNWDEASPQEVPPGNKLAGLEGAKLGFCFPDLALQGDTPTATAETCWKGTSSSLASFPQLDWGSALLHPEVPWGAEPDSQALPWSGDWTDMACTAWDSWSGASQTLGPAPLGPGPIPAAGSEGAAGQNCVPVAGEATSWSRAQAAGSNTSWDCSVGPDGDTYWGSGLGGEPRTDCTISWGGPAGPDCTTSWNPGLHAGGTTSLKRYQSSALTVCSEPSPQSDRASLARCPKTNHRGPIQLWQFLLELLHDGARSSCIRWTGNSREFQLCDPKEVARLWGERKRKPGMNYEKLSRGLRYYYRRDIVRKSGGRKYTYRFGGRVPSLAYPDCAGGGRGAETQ
As to conditions: protein: recombinant; tags: N-terminal GST; dsDNA, one strand shown. In outline:
as §1

The target of test [8] is T5, ELF3 (Homo sapiens, UniProt P78545 1-371).
T5 sequence: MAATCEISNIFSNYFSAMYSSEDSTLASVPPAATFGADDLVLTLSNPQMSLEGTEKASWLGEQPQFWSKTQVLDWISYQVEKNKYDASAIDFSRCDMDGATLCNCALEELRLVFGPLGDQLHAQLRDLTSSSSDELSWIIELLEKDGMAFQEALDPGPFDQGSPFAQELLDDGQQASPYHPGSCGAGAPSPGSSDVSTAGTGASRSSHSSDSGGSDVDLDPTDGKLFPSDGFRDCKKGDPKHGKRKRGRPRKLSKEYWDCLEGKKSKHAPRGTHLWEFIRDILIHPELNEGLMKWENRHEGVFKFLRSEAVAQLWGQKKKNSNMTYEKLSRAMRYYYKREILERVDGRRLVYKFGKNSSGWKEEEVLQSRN
As to conditions: protein: recombinant; tags: N-terminal GST; dsDNA, one strand shown. In outline: as §1

Test [9] deals with CRX (Homo sapiens, UniProt O43186 1-299). The conditions noted are these: protein: recombinant; tags: N-terminal GST; dsDNA, one strand shown. In outline:
as §1

In test [10] the target is ETV1 (Homo sapiens, UniProt P50549 1-477). The conditions noted are these: protein: recombinant; tags: N-terminal GST; dsDNA, one strand shown. In outline:
as §1

Test [11] addresses T6, ERF (Homo sapiens, UniProt P50548 1-548).
T6 sequence: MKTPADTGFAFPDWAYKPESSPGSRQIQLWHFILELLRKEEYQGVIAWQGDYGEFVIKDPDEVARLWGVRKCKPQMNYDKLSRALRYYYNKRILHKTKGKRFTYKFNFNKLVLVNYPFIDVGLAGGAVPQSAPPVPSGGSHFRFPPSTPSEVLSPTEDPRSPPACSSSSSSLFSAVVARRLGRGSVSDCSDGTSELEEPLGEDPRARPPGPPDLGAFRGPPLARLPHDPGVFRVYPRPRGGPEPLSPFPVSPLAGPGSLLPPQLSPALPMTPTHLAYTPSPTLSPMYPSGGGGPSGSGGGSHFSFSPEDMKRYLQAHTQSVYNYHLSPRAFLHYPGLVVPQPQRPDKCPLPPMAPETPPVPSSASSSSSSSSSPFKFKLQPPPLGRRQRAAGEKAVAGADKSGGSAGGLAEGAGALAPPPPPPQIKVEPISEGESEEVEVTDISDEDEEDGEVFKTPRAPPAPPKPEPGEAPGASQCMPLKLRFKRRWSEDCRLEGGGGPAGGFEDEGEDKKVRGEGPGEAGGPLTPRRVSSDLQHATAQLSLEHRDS
As to conditions: protein: recombinant; tags: N-terminal GST; dsDNA, one strand shown. In outline:
as §1

Test [12] concerns the target T7, ETV3L (Homo sapiens, UniProt Q6ZN32 1-361).
T7 sequence: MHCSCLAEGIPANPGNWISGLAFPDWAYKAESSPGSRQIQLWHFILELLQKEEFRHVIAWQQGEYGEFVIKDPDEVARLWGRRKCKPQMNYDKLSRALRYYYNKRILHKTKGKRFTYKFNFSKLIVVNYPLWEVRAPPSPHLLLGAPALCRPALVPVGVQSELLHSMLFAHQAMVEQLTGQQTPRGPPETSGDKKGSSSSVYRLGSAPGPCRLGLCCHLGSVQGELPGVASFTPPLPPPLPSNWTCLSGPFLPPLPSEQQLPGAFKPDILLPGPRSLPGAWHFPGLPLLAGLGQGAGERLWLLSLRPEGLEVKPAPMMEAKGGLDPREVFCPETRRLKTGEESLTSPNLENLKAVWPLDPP
As to conditions: protein: recombinant; tags: N-terminal GST; dsDNA, one strand shown. The gist of the method: as §1

In test [13] the target is T8, ETS2 (Homo sapiens, UniProt P15036 1-469).
T8 sequence: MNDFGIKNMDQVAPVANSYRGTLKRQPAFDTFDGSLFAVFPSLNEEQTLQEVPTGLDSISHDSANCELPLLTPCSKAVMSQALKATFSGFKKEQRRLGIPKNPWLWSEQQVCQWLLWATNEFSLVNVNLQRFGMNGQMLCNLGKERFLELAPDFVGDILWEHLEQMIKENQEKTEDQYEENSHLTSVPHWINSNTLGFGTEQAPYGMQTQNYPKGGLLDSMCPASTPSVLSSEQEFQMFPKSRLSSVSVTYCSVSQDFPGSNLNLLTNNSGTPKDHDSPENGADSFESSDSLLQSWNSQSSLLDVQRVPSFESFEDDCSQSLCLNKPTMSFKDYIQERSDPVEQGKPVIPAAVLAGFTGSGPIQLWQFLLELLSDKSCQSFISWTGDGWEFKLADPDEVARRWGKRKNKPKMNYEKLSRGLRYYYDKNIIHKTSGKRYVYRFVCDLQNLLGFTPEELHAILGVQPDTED
The conditions noted are these: protein: recombinant; tags: N-terminal GST; dsDNA, one strand shown. In outline: as §1

Test [14] addresses T9, SPDEF (Homo sapiens, UniProt O95238 1-335).
T9 sequence: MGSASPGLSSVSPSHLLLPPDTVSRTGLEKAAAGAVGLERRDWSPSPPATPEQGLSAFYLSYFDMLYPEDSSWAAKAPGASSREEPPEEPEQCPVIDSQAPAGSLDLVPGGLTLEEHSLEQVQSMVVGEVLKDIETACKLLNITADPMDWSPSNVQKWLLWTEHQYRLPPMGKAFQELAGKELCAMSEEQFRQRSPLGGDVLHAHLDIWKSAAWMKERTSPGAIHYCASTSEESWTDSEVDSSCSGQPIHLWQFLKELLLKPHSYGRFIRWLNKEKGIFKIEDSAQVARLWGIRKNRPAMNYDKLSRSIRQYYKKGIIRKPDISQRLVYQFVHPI
The conditions noted are these: protein: recombinant; tags: N-terminal GST; dsDNA, one strand shown. The gist of the method: as §1

Test [15] deals with T10, ETV7 (Homo sapiens, UniProt Q9Y603 1-341).
T10 sequence: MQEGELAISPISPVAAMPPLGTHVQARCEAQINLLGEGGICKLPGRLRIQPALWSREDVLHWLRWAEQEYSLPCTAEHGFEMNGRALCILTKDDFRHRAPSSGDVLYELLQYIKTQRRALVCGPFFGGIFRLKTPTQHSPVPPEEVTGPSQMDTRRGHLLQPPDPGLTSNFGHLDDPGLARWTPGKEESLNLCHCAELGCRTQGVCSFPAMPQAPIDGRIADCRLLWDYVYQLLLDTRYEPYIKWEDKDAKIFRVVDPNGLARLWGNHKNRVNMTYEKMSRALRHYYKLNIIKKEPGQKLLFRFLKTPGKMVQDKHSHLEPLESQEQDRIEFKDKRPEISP
The conditions noted are these: protein: recombinant; tags: N-terminal GST; dsDNA, one strand shown. The gist of the method:
as §1

Test [16] concerns the target T11, ELF5 (Homo sapiens, UniProt Q9UKW6-2 1-255).
T11 sequence: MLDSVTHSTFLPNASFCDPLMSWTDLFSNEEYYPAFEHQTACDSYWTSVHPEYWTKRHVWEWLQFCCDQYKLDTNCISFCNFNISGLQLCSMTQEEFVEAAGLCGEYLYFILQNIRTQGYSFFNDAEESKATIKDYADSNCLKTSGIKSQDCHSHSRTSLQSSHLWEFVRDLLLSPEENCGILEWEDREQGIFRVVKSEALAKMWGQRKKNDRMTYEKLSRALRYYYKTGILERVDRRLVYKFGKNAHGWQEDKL
As to conditions: protein: recombinant; tags: N-terminal GST; dsDNA, one strand shown. The gist of the method: as §1

In test [17] the target is T12, ETV3 (Homo sapiens, UniProt P41162-2 1-143).
T12 sequence: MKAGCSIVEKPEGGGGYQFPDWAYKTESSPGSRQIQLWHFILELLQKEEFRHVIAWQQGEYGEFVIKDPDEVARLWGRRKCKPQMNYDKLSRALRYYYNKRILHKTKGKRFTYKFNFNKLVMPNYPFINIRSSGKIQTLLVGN
As to conditions: protein: recombinant; tags: N-terminal GST; dsDNA, one strand shown. In outline: as §1

Test [18] deals with ETV6 (Homo sapiens, UniProt P41212 1-452). As to conditions: protein: recombinant; tags: N-terminal GST; dsDNA, one strand shown. The gist of the method: as §1
Sequence of ETV6 (P41212 whole entry): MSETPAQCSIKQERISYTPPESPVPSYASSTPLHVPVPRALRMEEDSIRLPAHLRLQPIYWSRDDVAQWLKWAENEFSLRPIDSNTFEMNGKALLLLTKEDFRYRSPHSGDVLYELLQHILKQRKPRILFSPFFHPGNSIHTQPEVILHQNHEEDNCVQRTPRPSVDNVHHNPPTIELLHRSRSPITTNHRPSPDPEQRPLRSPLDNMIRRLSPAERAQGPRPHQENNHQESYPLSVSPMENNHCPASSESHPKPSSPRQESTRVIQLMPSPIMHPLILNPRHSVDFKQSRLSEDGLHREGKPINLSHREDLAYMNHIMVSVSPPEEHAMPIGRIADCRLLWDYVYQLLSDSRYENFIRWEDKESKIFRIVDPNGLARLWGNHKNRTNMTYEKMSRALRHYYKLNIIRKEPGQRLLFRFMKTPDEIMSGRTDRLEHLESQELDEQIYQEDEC

Sequence of HSF1 (Q00613 whole entry): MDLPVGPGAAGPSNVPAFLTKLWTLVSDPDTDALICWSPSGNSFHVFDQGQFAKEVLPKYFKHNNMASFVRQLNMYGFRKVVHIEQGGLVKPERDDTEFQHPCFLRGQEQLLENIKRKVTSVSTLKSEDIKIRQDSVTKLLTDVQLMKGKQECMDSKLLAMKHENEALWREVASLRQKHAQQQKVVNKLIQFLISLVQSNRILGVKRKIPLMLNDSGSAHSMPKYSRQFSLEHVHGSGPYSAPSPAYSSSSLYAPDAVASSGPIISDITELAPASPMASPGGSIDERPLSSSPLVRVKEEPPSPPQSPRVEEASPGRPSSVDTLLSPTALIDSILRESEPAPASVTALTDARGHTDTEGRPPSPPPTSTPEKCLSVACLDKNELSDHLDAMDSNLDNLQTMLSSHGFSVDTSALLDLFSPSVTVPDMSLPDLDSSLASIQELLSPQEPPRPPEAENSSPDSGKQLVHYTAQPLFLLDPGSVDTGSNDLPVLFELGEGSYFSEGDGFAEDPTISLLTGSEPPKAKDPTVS
Sequence of ELF4 (Q99607 whole entry): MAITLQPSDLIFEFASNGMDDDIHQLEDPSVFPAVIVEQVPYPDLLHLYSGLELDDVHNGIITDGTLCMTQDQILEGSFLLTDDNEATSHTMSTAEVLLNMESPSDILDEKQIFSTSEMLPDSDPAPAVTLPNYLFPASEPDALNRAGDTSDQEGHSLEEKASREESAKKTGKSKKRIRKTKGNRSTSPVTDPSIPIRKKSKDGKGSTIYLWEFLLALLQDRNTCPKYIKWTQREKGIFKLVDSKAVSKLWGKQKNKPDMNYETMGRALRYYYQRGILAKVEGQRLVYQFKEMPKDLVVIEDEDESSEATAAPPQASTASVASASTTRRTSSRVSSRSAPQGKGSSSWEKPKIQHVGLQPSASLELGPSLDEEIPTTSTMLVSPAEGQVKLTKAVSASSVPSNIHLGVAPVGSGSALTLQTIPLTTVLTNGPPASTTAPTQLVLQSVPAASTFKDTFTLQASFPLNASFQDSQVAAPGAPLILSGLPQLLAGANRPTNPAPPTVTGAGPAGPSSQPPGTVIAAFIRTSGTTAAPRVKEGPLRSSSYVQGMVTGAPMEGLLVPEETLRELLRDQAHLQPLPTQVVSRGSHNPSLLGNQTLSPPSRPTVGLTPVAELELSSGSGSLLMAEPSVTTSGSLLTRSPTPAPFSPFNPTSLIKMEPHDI
Sequence of CRX (O43186 whole entry): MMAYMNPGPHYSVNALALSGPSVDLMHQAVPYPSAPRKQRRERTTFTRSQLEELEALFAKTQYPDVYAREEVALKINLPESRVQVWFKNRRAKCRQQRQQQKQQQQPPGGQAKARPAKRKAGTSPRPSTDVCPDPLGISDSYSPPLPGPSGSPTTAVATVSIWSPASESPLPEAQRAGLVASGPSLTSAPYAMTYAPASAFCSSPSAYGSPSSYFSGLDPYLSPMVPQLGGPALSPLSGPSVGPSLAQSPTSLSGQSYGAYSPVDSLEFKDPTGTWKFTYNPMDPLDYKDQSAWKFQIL
Sequence of ETV5 (P41161 whole entry): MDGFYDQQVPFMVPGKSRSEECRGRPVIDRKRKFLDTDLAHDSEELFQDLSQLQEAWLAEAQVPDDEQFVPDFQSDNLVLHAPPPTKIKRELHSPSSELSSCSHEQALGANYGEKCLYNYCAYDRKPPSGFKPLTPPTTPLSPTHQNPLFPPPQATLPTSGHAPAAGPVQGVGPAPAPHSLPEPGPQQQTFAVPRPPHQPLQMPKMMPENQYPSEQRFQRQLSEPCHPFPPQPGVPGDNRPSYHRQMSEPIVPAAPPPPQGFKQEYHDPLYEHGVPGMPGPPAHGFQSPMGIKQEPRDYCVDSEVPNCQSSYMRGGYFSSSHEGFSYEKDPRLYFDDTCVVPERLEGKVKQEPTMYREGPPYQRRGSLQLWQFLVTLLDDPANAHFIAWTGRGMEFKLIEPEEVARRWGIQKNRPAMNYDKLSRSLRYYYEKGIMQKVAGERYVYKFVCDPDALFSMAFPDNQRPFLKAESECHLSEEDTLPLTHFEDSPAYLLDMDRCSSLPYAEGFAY
Sequence of ETV1 (P50549 whole entry): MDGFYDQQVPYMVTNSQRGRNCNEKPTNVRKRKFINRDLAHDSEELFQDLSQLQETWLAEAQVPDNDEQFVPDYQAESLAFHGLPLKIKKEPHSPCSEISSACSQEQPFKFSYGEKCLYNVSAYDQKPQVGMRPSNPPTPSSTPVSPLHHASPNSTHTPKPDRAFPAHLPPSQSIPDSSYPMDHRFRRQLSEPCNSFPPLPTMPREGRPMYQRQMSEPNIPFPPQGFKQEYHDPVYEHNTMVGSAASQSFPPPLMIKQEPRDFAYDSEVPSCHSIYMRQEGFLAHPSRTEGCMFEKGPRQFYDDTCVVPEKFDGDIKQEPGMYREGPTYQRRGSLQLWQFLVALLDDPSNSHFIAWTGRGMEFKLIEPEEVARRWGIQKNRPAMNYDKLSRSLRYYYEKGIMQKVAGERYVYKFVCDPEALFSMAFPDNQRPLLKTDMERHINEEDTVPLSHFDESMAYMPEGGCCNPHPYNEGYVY

Take CTGATT: the binding signal in test [1] was 1.05 fold enrichment (6-mer frequency, TF over GST control); in [2], 1.25 fold enrichment (6-mer frequency, TF over GST control); in [3] it was 1.32 fold enrichment (6-mer frequency, TF over GST control); in [4], 1.5 fold enrichment (6-mer frequency, TF over GST control); in test [5], 1.22 fold enrichment (6-mer frequency, TF over GST control); in [6], 1.09 fold enrichment (6-mer frequency, TF over GST control). Also, the binding signal in test [7] is 1.21 fold enrichment (6-mer frequency, TF over GST control); in test [8], 1.12 fold enrichment (6-mer frequency, TF over GST control); in test [9], 1.51 fold enrichment (6-mer frequency, TF over GST control); in test [10], 1.27 fold enrichment (6-mer frequency, TF over GST control); in test [11], 1.21 fold enrichment (6-mer frequency, TF over GST control); in test [12] it was 1.26 fold enrichment (6-mer frequency, TF over GST control). For the same sequence, the binding signal in [13] was 1.26 fold enrichment (6-mer frequency, TF over GST control); in [14] it was 1.21 fold enrichment (6-mer frequency, TF over GST control); in test [15] it was 1.24 fold enrichment (6-mer frequency, TF over GST control); in test [16] it was 1.19 fold enrichment (6-mer frequency, TF over GST control); in test [17], 1.17 fold enrichment (6-mer frequency, TF over GST control); in [18] it was 1.17 fold enrichment (6-mer frequency, TF over GST control).
